# Target: SPI1 (Homo sapiens, UniProt P17947 1-270)
# Assay: DAPPL (digital affinity profiling via proximity ligation, sequencing); 10 mM Tris-HCl pH 7.5, 50 mM NaCl, 1 mM DTT, 4% glycerol, room temperature, 30 min; GST-TFs on glutathione beads, 16-mer random dsDNA library, 0.1% formaldehyde crosslink after washing; high values mean tight binding
# Details: protein: recombinant; tags: N-terminal GST; dsDNA, one strand shown
# Summary of the method: (§1)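 Yeast served to express human transcription factors as GST fusions, which were then captured on glutathione beads and labelled with DNA barcodes. Pooled with a tag-only sample, they were incubated with 200 nmole of a 16-mer random double-stranded DNA library for 30 min at room temperature in Tris/NaCl/DTT/glycerol buffer, washed, crosslinked with 0.1% formaldehyde, ligated by proximity, amplified by PCR and sequenced. Dividing each hexamer's read frequency for a factor by its frequency for the tag-only sample gives the binding signal.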
row,Sequence,binding signal
1,GTCTAC,"1.12 fold enrichment (6-mer frequency, TF over GST control)"
2,TGGTGC,"1.12 fold enrichment (6-mer frequency, TF over GST control)"
3,CATACG,"1.06 fold enrichment (6-mer frequency, TF over GST control)"
4,AAGGGT,"1.05 fold enrichment (6-mer frequency, TF over GST control)"
5,TTGCCG,"1.12 fold enrichment (6-mer frequency, TF over GST control)"
6,ACATGG,"1.14 fold enrichment (6-mer frequency, TF over GST control)"
7,GTTGAT,"1.12 fold enrichment (6-mer frequency, TF over GST control)"
8,ATGCCG,"1.13 fold enrichment (6-mer frequency, TF over GST control)"
9,ACCACC,"1.1 fold enrichment (6-mer frequency, TF over GST control)"
10,TGCCAA,"1.12 fold enrichment (6-mer frequency, TF over GST control)"
11,GCGCGC,"1.05 fold enrichment (6-mer frequency, TF over GST control)"
12,GTCCCA,"1.13 fold enrichment (6-mer frequency, TF over GST control)"
13,CCGATG,"1.08 fold enrichment (6-mer frequency, TF over GST control)"
14,CCATGC,"1.01 fold enrichment (6-mer frequency, TF over GST control)"
15,GCTGCC,"1.06 fold enrichment (6-mer frequency, TF over GST control)"
16,GTCTTG,"1.01 fold enrichment (6-mer frequency, TF over GST control)"
17,TGGACC,"1.1 fold enrichment (6-mer frequency, TF over GST control)"
18,GCCCAC,"1.07 fold enrichment (6-mer frequency, TF over GST control)"
19,GGTTTT,"1.24 fold enrichment (6-mer frequency, TF over GST control)"
20,CCACCT,"1.11 fold enrichment (6-mer frequency, TF over GST control)"
21,TTGGTC,"1.08 fold enrichment (6-mer frequency, TF over GST control)"
22,GGGTTC,"1.11 fold enrichment (6-mer frequency, TF over GST control)"
23,ACGTTG,"1.08 fold enrichment (6-mer frequency, TF over GST control)"
24,TGGTCA,"1.05 fold enrichment (6-mer frequency, TF over GST control)"
25,AAAGCG,"1.53 fold enrichment (6-mer frequency, TF over GST control)"
26,ATGGTG,"1.07 fold enrichment (6-mer frequency, TF over GST control)"
27,TGCTGC,"1.11 fold enrichment (6-mer frequency, TF over GST control)"
28,CATCGC,"1.06 fold enrichment (6-mer frequency, TF over GST control)"

# Target: SPIB (Homo sapiens, UniProt Q01892 1-262)
# Sequence (Q01892 whole entry): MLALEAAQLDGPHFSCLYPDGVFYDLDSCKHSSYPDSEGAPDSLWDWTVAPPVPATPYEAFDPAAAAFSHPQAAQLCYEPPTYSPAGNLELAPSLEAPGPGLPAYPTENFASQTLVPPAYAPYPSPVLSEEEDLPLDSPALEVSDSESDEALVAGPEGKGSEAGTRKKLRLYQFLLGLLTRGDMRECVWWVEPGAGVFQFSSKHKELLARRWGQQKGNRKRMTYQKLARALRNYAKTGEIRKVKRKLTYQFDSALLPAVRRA
# Assay: as above
# Details: protein: recombinant; tags: N-terminal GST; dsDNA, one strand shown
# Summary of the method: as §1
row,Sequence,binding signal
1,GTCTAC,"1.03 fold enrichment (6-mer frequency, TF over GST control)"
2,GCCCCA,"1 fold enrichment (6-mer frequency, TF over GST control)"
3,CGCCCG,"1.2 fold enrichment (6-mer frequency, TF over GST control)"
4,TGGTGC,"1.06 fold enrichment (6-mer frequency, TF over GST control)"
5,AAGGGT,"1.04 fold enrichment (6-mer frequency, TF over GST control)"
6,TTGCCG,"1.12 fold enrichment (6-mer frequency, TF over GST control)"
7,ACATGG,"1.04 fold enrichment (6-mer frequency, TF over GST control)"
8,GTTGAT,"1.1 fold enrichment (6-mer frequency, TF over GST control)"
9,CATCCA,"1 fold enrichment (6-mer frequency, TF over GST control)"
10,ATGCCG,"1.17 fold enrichment (6-mer frequency, TF over GST control)"
11,CCGCTG,"1.07 fold enrichment (6-mer frequency, TF over GST control)"
12,ACCACC,"1.18 fold enrichment (6-mer frequency, TF over GST control)"
13,TGCCAA,"1.11 fold enrichment (6-mer frequency, TF over GST control)"
14,GCGCGC,"1.18 fold enrichment (6-mer frequency, TF over GST control)"
15,GTCCCA,"1.06 fold enrichment (6-mer frequency, TF over GST control)"
16,CCGATG,"1.2 fold enrichment (6-mer frequency, TF over GST control)"
17,GCTGCC,"1.03 fold enrichment (6-mer frequency, TF over GST control)"
18,TCAACA,"1.01 fold enrichment (6-mer frequency, TF over GST control)"

row,Sequence,binding signal
1,GTCTTG,"1.04 fold enrichment (6-mer frequency, TF over GST control)"
2,ACCACA,"1.04 fold enrichment (6-mer frequency, TF over GST control)"
3,TGGACC,"1.02 fold enrichment (6-mer frequency, TF over GST control)"
4,GCCCAC,"1.12 fold enrichment (6-mer frequency, TF over GST control)"
5,CGGCCT,"1.02 fold enrichment (6-mer frequency, TF over GST control)"
6,GGTTTT,"1.05 fold enrichment (6-mer frequency, TF over GST control)"
7,CCACCT,"1.07 fold enrichment (6-mer frequency, TF over GST control)"
8,TTGGTC,"1.05 fold enrichment (6-mer frequency, TF over GST control)"
9,GGGTTC,"1.09 fold enrichment (6-mer frequency, TF over GST control)"
10,ACGTTG,"1.02 fold enrichment (6-mer frequency, TF over GST control)"
11,CCACAC,"1.04 fold enrichment (6-mer frequency, TF over GST control)"
12,TGGTCA,"1.07 fold enrichment (6-mer frequency, TF over GST control)"
13,AGCAAC,"1.08 fold enrichment (6-mer frequency, TF over GST control)"
14,AAAGCG,"1.1 fold enrichment (6-mer frequency, TF over GST control)"
15,ATGGTG,"1.01 fold enrichment (6-mer frequency, TF over GST control)"
16,TGCTGC,"1.07 fold enrichment (6-mer frequency, TF over GST control)"
17,CATCGC,"1.1 fold enrichment (6-mer frequency, TF over GST control)"

# Target: T1, ELK3 (Homo sapiens, UniProt P41970 1-407)
# T1 sequence: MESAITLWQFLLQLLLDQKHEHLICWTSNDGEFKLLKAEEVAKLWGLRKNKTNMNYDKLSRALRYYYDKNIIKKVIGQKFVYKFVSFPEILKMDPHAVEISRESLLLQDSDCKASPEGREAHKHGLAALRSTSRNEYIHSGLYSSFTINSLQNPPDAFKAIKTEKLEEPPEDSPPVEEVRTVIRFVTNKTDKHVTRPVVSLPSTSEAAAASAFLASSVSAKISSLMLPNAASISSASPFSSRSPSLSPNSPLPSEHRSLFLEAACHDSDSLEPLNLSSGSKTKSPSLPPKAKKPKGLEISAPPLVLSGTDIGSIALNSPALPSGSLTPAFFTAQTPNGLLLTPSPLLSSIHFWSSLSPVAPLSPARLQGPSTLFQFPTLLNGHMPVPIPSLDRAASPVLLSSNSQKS
# Assay: as above
# Details: protein: recombinant; tags: N-terminal GST; dsDNA, one strand shown
# Summary of the method: as §1
row,Sequence,binding signal
1,GTCTAC,"1.06 fold enrichment (6-mer frequency, TF over GST control)"
2,GCCCCA,"1.1 fold enrichment (6-mer frequency, TF over GST control)"
3,CGCCCG,"1.15 fold enrichment (6-mer frequency, TF over GST control)"
4,CATACG,"1.12 fold enrichment (6-mer frequency, TF over GST control)"
5,TTGCCG,"1.07 fold enrichment (6-mer frequency, TF over GST control)"
6,ACATGG,"1.09 fold enrichment (6-mer frequency, TF over GST control)"
7,ATGCCG,"1.07 fold enrichment (6-mer frequency, TF over GST control)"
8,ACCACC,"1.21 fold enrichment (6-mer frequency, TF over GST control)"
9,TGCCAA,"1.05 fold enrichment (6-mer frequency, TF over GST control)"
10,GCGCGC,"1.01 fold enrichment (6-mer frequency, TF over GST control)"
11,GTCCCA,"1.18 fold enrichment (6-mer frequency, TF over GST control)"
12,CCATGC,"1.04 fold enrichment (6-mer frequency, TF over GST control)"
13,GCTGCC,"1.05 fold enrichment (6-mer frequency, TF over GST control)"
14,TCAACA,"1.06 fold enrichment (6-mer frequency, TF over GST control)"
15,GTCTTG,"1.17 fold enrichment (6-mer frequency, TF over GST control)"
16,ACCACA,"1.14 fold enrichment (6-mer frequency, TF over GST control)"
17,GCCCAC,"1.03 fold enrichment (6-mer frequency, TF over GST control)"
18,CGGCCT,"1.13 fold enrichment (6-mer frequency, TF over GST control)"
19,GGTTTT,"1.04 fold enrichment (6-mer frequency, TF over GST control)"
20,CCACCT,"1.06 fold enrichment (6-mer frequency, TF over GST control)"
21,TTGGTC,"1.11 fold enrichment (6-mer frequency, TF over GST control)"
22,ACGTTG,"1.01 fold enrichment (6-mer frequency, TF over GST control)"
23,CCACAC,"1.11 fold enrichment (6-mer frequency, TF over GST control)"
24,AAAGCG,"1.08 fold enrichment (6-mer frequency, TF over GST control)"
25,ATGGTG,"1.02 fold enrichment (6-mer frequency, TF over GST control)"
26,TGCTGC,"1.08 fold enrichment (6-mer frequency, TF over GST control)"
27,CATCGC,"1.23 fold enrichment (6-mer frequency, TF over GST control)"

# Target: T2, FEV (Homo sapiens, UniProt Q99581 1-238)
# T2 sequence: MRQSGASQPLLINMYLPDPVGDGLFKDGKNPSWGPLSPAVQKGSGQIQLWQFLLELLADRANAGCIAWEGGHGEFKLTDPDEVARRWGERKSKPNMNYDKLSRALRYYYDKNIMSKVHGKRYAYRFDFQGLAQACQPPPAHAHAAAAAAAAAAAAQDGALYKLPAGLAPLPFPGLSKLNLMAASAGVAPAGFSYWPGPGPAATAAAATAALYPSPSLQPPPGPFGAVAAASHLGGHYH
# Assay: as above
# Details: protein: recombinant; tags: N-terminal GST; dsDNA, one strand shown
# Summary of the method: as §1
row,Sequence,binding signal
1,GTCTAC,"1.08 fold enrichment (6-mer frequency, TF over GST control)"
2,GCCCCA,"1.07 fold enrichment (6-mer frequency, TF over GST control)"
3,CGCCCG,"1.14 fold enrichment (6-mer frequency, TF over GST control)"
4,AAGGCA,"1.07 fold enrichment (6-mer frequency, TF over GST control)"
5,TGGTGC,"1 fold enrichment (6-mer frequency, TF over GST control)"
6,CATACG,"1.05 fold enrichment (6-mer frequency, TF over GST control)"
7,TTGCCG,"1.12 fold enrichment (6-mer frequency, TF over GST control)"
8,ACATGG,"1.04 fold enrichment (6-mer frequency, TF over GST control)"
9,ATGCCG,"1.16 fold enrichment (6-mer frequency, TF over GST control)"
